PubChem BioAssay AID1259372 (The Scripps Research Institute Molecular Screening Center, 2018)
Among all 4,700 compounds or so, about 760 (16%) were called active. These entries were drawn from the full list. Unmarked numbers belong to inactive results.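 The calls were made as follows: active = inhibition above a cutoff derived from the DMSO control wells (cut at about 28% in these data); inactive = the rest.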

Each molecule was assayed against Microphthalmia-associated transcription factor (Homo sapiens) (UniProt O75030) (assay: blockers of human MITF dimerization – biochemical, AlphaScreen, triplicate, confirmation (AID 1259372)). Details: AlphaScreen MITF homodimerization, biotin/His-MITF beads; at 2.6 µM; active compounds read high.
Sequence of Microphthalmia-associated transcription factor (Homo sapiens) (O75030 whole entry, looked up): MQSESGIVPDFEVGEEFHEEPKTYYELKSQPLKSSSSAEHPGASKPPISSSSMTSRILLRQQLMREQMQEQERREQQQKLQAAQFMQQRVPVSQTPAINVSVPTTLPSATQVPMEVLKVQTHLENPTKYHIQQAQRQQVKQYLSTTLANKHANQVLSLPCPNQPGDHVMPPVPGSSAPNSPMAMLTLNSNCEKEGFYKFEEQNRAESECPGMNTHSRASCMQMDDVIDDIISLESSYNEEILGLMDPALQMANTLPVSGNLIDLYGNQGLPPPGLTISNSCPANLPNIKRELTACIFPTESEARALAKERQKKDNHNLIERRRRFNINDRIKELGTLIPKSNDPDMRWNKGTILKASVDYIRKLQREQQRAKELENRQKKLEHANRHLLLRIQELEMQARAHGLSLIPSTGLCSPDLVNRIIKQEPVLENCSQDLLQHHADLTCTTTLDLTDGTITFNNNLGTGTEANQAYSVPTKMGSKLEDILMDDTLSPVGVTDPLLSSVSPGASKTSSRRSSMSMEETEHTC

Row | SMILES | inhibition
1 | Cc1ccc(C(C)C)c(OCC#CCN2CCNCC2)c1 | 7.61%
2 | CCN(C(=O)Cc1nc(N)n[nH]1)C1(C(=O)Nc2ccc(C)cc2)CCCCC1 | 81.1% (active)
3 | COc1cc(CN2CCN(Cc3ccco3)CC2)c([N+](=O)[O-])cc1OC | 16.3%
4 | Cc1nc2sc(C(c3ccccc3Cl)N3CCC4(CC3)OCCO4)c(O)n2n1 (stereo unspecified) | 13.8%
5 | COc1ccc(CN2CCCC(C(=O)N3CCCCC3)C2)cc1 (stereo unspecified) | -32.4%
6 | CN(C)c1cccc(Nc2ccc(-c3cccc(C=O)c3)cn2)c1 | 65.7% (active)
7 | COc1ccc(CN2CCN(Cc3cc(OC)c(OC)c(OC)c3)CC2)cc1 | 1.87%
8 | CCCS(=O)(=O)N1CCN(Cc2ccccc2Br)CC1 | 7.16%
9 | CCOc1ccc(CN2CCCN(C)CC2)cc1 | 5.9%
10 | COc1cc(Nc2ncnc3c2nc(N2CCOCC2)n3C(C)C)cc(OC)c1OC | -3.35%
11 | Cc1cc(NC(=O)CSc2ccc(-c3ccccn3)nn2)no1 | 49% (active)
12 | CCCS(=O)(=O)N1CCN(Cc2cccc(Cl)c2)CC1 | 4.65%
13 | COc1ccc(CN2CCN(Cc3cc(OC)ccc3OC)CC2)cc1 | -1.47%
14 | CCN1CCN(CC(=O)N/N=C/c2cccc(Cl)c2)CC1 | 2.25%
15 | Fc1cccc(CN2CCN(C3CCC(c4ccccc4)CC3)CC2)c1 (stereo unspecified) | 11.2%
16 | CC(C)(C)n1nnnc1C(c1ccc2ncccc2c1)N1CCSCC1 (stereo unspecified) | 20.3%
17 | COCCCN1C(=O)c2cccc3c(C(=O)c4ccccc4)ccc(c23)C1=O | 10.4%
18 | COc1cc(CN2CCN(Cc3ccccc3Cl)CC2)cc(OC)c1OC | 9.37%
19 | Cc1ccccc1NC(=O)NCCOc1cc(N2CCCC2)ncn1 | 6.75%
20 | Cc1ccc(C)n1C(Cc1ccccc1)C(=O)O (stereo unspecified) | 17%
21 | CC(=O)NS(=O)(=O)c1ccc(-c2ccc(C=C(C#N)C#N)o2)cc1 | -19.5%
22 | CCc1cccc(OCCOCCn2ccnc2)c1 | 0.99%
23 | Fc1cccc(Cl)c1Cn1nnc(-c2ccncc2)n1 | 13.6%
24 | c1cncc(CCNc2ccc3ncc(-c4cc5ccccc5o4)n3n2)c1 | 2.68%
25 | Cc1cccnc1NC(=O)CSc1nnc(COc2ccc(C(C)C)cc2)n1C | 5.99%
26 | CC(=O)c1cccc(N2C(=O)c3cccnc3C2=O)c1 | 0.46%

Row | SMILES | inhibition
27 | COc1cc(CN2CCN(Cc3cccnc3)CC2)cc(OC)c1OC | 6.15%
28 | CCN(CC)CCN1COc2c(cc(Cl)c3cccnc23)C1 | 107% (active)
29 | COc1cccc(OC)c1C(=O)N1CCN(Cc2ccccc2F)CC1 | 6.68%
30 | CCC(C)c1ccccc1NC(=O)CN(C)CC(=O)Nc1ccccc1SC (stereo unspecified) | -6.92%
31 | O=c1c2ccccc2ncn1CCCCOc1ccccc1F | 15.3%
32 | c1ccc(-n2cc(CN3CCOCC3)c(-c3ccc4c(c3)OCCO4)n2)cc1 | 13.2%
33 | Fc1ccc(CN2CCN(C3CCCC3)CC2)cc1 | 5.12%
34 | C/C(N)=C(/C#N)C(=O)COC(=O)c1c2c(nc3ccccc13)/C(=C/c1ccco1)CC2 | 90.7% (active)
35 | COC(=O)c1sc(NC(=O)c2ccccc2C)c(C#N)c1C | -8.1%
36 | CCOc1cccc(C2C(C(=O)OCCOc3ccccc3)=C(C)NC3=C2C(=O)CCC3)c1 (stereo unspecified) | 2.03%
37 | COc1ccc(OC)c(CN2CCN(Cc3ccc(Cl)cc3)CC2)c1 | 7.55%
38 | Cc1cccc(NC(=O)CNCCN2CCCCC2)c1C | 7.31%
39 | CN1CCC(N2CCN(c3ccccc3Cl)CC2)CC1 | 10.4%
40 | COc1ccc(NC(=O)c2cc3n(n2)C(C(F)(F)F)CC(c2ccc(OC)c(OC)c2)N3)cc1OC (stereo unspecified) | -8.79%
41 | COc1ccc(CN2CCN(Cc3cccc(Br)c3)CC2)c(OC)c1 | 8.87%
42 | Cc1ccc(OCCCCNCCN2CCOCC2)c(Br)c1 | 5.77%
43 | CCC(C)NCCOCCOc1cc(C)cc(C)c1C (stereo unspecified) | -6.95%
44 | CCCS(=O)(=O)N1CCN(C(C)C)CC1 | 10.5%
45 | N#Cc1ccc(OCC(=O)Nc2nc(-c3ccccn3)cs2)cc1 | 22.3%
46 | COc1ccc2c(c1)CC(c1nc(Nc3ccc4cnccc4c3)c3ccccc3n1)CO2 (stereo unspecified) | 58.2% (active)
47 | CCN(CCN(C)C)Cc1c(Cl)cccc1Cl | -9.82%
48 | Cc1cccc(OCCN2CCNCC2)c1C | -3.54%
49 | CC1CCCCC1NC(=O)CSc1nnc(-c2ccncc2)n1CCCN(C)C (stereo unspecified) | 8.82%
50 | CCN(C(=O)Cc1nc(N)n[nH]1)C1(C(=O)Nc2ccccc2)CCCCC1 | 105% (active)
51 | CC[C@@H]1NC(=O)[C@H]2CN(C(=O)NCc3ccccc3)CCN2C1=O | 73.6% (active)
52 | COc1ccc(Cn2nnc(C(=O)Nc3cccc(Cl)c3)c2N)cc1 | 8.84%

Row | SMILES | inhibition
53 | Cc1n[nH]c(=O)nc1N/N=C/c1cccs1 | 35.1% (active)
54 | C=CCNC(=O)c1sc(=S)n(CC)c1N | 0.63%
55 | COc1ccc(CN2CCC(C(=O)N3CCN(Cc4ccccc4)CC3)CC2)cc1 | 13.8%
56 | COc1cccc(CN2CCC(C(=O)NCCc3ccccc3)CC2)c1 | 8.72%
57 | N#Cc1nc(COc2cccc(Cl)c2)oc1NCCCn1ccnc1 | 43.8% (active)
58 | CN1CCN(CCC(=O)N/N=C/c2ccsc2)CC1 | -0.75%
59 | COc1ccc(C(=O)NCCN2CCN(c3nc4c(C)c(C)ccc4s3)CC2)cc1 | -5.73%
60 | CCc1ccc(OCCCCn2ccnc2)cc1 | -7.12%
61 | O=[N+]([O-])c1ccccc1S(=O)(=O)N1CCN(C2Cc3ccccc3C2)CC1 | 4.35%
62 | COc1ccc(C(=O)N2CCN(Cc3ccccc3C(F)(F)F)CC2)cc1OC | 3.61%
63 | C=CCc1cc(C)ccc1OCCCn1ccnc1 | -1.07%
64 | O=C(CN1CCN(CC(=O)c2ccco2)CC1)Nc1ccc(Cl)c(Cl)c1 | 10.7%
65 | CCCCC(=O)NCc1ccc(F)cc1 | 17.4%
66 | COc1ccc(CN2CCN(Cc3ccccc3C)CC2)c(OC)c1OC | -1.26%
67 | CCS(=O)(=O)N1CCN(C2CCCCC2C)CC1 (stereo unspecified) | -1.17%
68 | Cc1cc(NC(=O)CNCCCN(C)C)no1 | 2.39%
69 | COc1cccc(-c2ncnn2-c2sc3c(c2C#N)CCCCC3)c1 | -10.4%
70 | CN(CCC(=O)O)Cc1cccc(Cl)c1 | -8.04%
71 | O=C(NN1C(=O)c2ccccc2C1=O)c1cccc(F)c1 | -16%
72 | CCN(CC(=O)NCc1ccc(Cl)cc1)Cn1nnc2ccccc21 | 0.75%
73 | CCN(CC)C(=O)C1CCCN(Cc2cccc(Cl)c2)C1 (stereo unspecified) | -2.94%
74 | N#Cc1ccc(/C=N/NC(=O)c2cc([N+](=O)[O-])cc([N+](=O)[O-])c2)cc1 | 3.87%
75 | CN(CCc1ccccn1)Cc1cccnc1 | 8.93%
76 | COc1ccc(C(CNCc2cc(=O)oc3cc4c(cc23)CCC4)N2CCOCC2)cc1 (stereo unspecified) | 10.3%
77 | CC(C)CO/N=C1\C[C@@H](O)[C@@H](O)[C@@H]2[C@@H]3C(=O)N([C@@H](C)c4ccccc4)C(=O)[C@@H]3CC[C@@H]12 | 3.51%
78 | C[C@@H](OCc1ccccc1)[C@@H]1NC(=O)[C@H]2CN(C(=O)Nc3cccc(F)c3)CCN2C1=O | 68.9% (active)

Row | SMILES | inhibition
79 | CC(c1ccccn1)N(CCN(C)C)C(=S)Nc1ccccc1F (stereo unspecified) | 19.9%
80 | COc1ccc(Br)cc1CN1CCN(C(=O)c2cccnc2)CC1 | 8.4%
81 | O=C(CNCc1ccc(F)cc1)Nc1ccc(N2CCCC2)cc1 | 17.1%
82 | CSc1ccc(CN2CCN(Cc3cccc(Oc4ccccc4)c3)CC2)cc1 | 6.75%
83 | COc1ccc(OCCCC(=O)Oc2ccc(OC)cc2)cc1 | 4.29%
84 | COc1cc(N2CCOCC2)ccc1Nc1cc(Nc2ccccc2-n2cccn2)c(C(F)(F)F)cn1 | 31.5% (active)
85 | CCN(Cc1ccccc1)Cc1ccc([N+](=O)[O-])cc1 | -4.11%
86 | O=C(O)C1C2C=CC(O2)C1C(=O)Nc1nccs1 (stereo unspecified) | -0.18%
87 | CCN1CCN(CCOc2ccc(-c3ccccc3)cc2)CC1 | 9.66%
88 | CC(NCCCN1CCOCC1)C(=O)Nc1ccccc1 (stereo unspecified) | 5.64%
89 | O=C(Cc1cccs1)N/N=C\C=C\c1ccco1 | 79.7% (active)
90 | CC(C)(C)NCC(=O)Nc1c2c(nc3ccccc13)N(Cc1ccccc1)CC2 | 18.3%
91 | COc1cccc(CN2CCN(Cc3ccc(C(F)(F)F)cc3)CC2)c1OC | 1.8%
92 | CCN1CCN(CCOCCOc2ccccc2OCc2ccccc2)CC1 | 2.12%
93 | COc1ccc(C(=O)COC(=O)CNS(=O)(=O)/C=C/c2ccc(C)cc2)cc1OC | 7.42%
94 | COc1ccc(CN2CCN(C3CCC(C)CC3)CC2)c(OC)c1OC (stereo unspecified) | 2.96%
95 | O=[N+]([O-])c1ccccc1CN1CCN(Cc2cccnc2)CC1 | 14.6%
96 | CC1CCC2C(=O)N(c3ccc(I)cc3)C(=O)C2C1 (stereo unspecified) | -5.9%
97 | COC(=O)C(C)CN1CCN(Cc2ccc3c(c2)OCO3)CC1 (stereo unspecified) | 1.84%
98 | O=S(=O)(c1ccc(F)cc1)N1CCN(Cc2ccccc2C(F)(F)F)CC1 | 3.94%
99 | COc1ccccc1CN1CC(C)OC(C)C1 (stereo unspecified) | -2.69%
100 | O=C(OCCN1CCOCC1)c1c(Cl)nc2sccn12 | 9.99%
101 | CCOc1ccc(OCCCCNCCO)cc1 | 10.6%
